Test results reported in PubChem BioAssay (EPA / NIEHS).
Several values for one entry are separate records, joined by “and”; a condition that tells them apart may be missing. Equal values may be shown once. Some structures have more than one record in an assay (separate samples or runs), and their calls can disagree. Activity calls are given as the source filed them. How the source made its calls: active means hit-call score of the fitted dose curve at least 0.9, where 1 is the maximum; inactive means score below 0.9.

Key:
[1] = ATG_GLI_CIS: Attagene CIS-FACTORIAL HepG2 Assay for human Zinc Finger Protein GLI1 (AID 2282945); conditions: HepG2, Attagene cis-factorial reporter mRNA, GLI element; actives raise or lower the signal
In short: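 HepG2 cells transiently transfected with cis-promoter multiplexed reporter units report endogenous transcription factor activity. After 24 h chemical exposure, reporter mRNA was quantified by RT-PCR, 6-FAM labelling, HpaI digestion and capillary electrophoresis, with bidirectional fitting against DMSO.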

[2] = biological target: Bile acid receptor (Homo sapiens) (UniProt Q96RI1); test: ATG_IR1_CIS: Attagene CIS-FACTORIAL HepG2 Assay for human Nuclear Receptor Subfamily 1 Group H Member 4 (NR1H4), IR1 submotif (AID 2282946); conditions: IR1 reporter transcription, actives raise or lower the signal
In short: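 Transient MRTU transfection, HepG2; 24 h dosing; RNA → RT-PCR → 6-FAM primer extension → HpaI digest → capillary electrophoresis fluorescence. Gain/loss of signal fitted relative to DMSO.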

[3] = ATG_GRE_CIS: Attagene CIS-FACTORIAL HepG2 Assay for human Glucocorticoid Response Elements (GRE) (AID 2282947); conditions: HepG2 GRE cis-reporter, Attagene multiplex mRNA; actives raise or lower the signal
In short: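 HepG2 cells transiently transfected with multiple cis-promoter reporter units measure endogenous TF activity; 24 h compound exposure. Reporter mRNA quantified by RT-PCR, FAM labelling, HpaI digestion and capillary electrophoresis; bidirectional fit vs DMSO baseline.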

[4] = ATG_ISRE_CIS: Attagene CIS-FACTORIAL HepG2 Assay for human Interferon Regulatory Factor 1 (IRF1) binding to an Interferon-Stimulated Response Element (ISRE) (AID 2282948); conditions: HepG2 ISRE cis-reporter (Attagene), mRNA transcription readout; actives raise or lower the signal
In short: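 HepG2 cells transiently transfected with multiplexed cis-promoter reporter units; after 24 h compound exposure, reporter mRNA quantified by RT-PCR, FAM labelling, HpaI digestion and capillary electrophoresis. Bidirectional fit versus DMSO baseline.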

[5] = ATG_M_32_CIS: Attagene CIS-FACTORIAL HepG2 Assay for M32 Transcription Factor (Internal Marker) (AID 2282949); conditions: HepG2 Attagene cis-factorial M32 reporter, mRNA; actives raise or lower the signal;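 further: background control marker of the multiplexed CIS panel rather than a real target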
In short: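 Internal background marker read-out: RT-PCR/capillary electrophoresis fluorescence of reporter transcripts from transiently transfected HepG2 cells after 24 h chemical exposure. Activity fitted bidirectionally relative to DMSO negative control.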

[6] = ATG_M_06_CIS: Attagene CIS-FACTORIAL HepG2 Assay for M06 Transcription Factor (Internal Marker) (AID 2282950); conditions: HepG2 Attagene CIS-FACTORIAL M06 internal marker reporter; actives raise or lower the signal
In short: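 One of many multiplexed endpoints: HepG2 reporter mRNA after 24 h dosing, detected by RT-PCR and capillary electrophoresis fluorescence; gain or loss of signal analysed against DMSO.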

[7] = biological target: Hypoxia-inducible factor 1-alpha (Homo sapiens) (UniProt Q16665); test: ATG_HIF1a_CIS: Attagene CIS-FACTORIAL HepG2 Assay for human Hypoxia Inducible Factor 1 (HIF1A) (AID 2282951); conditions: HepG2 Attagene cis-factorial HIF1a reporter transcription; actives raise or lower the signal
In short: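 Activity is fitted in both directions relative to DMSO. Reporter transcripts are read by RT-PCR, fluorescent primer extension and capillary electrophoresis after 24 h chemical treatment. The cells are HepG2 carrying transiently transfected cis-element-driven reporter units responding to endogenous factors.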

[8] = biological target: Hepatocyte nuclear factor 6 (Homo sapiens) (UniProt Q9UBC0); test: ATG_HNF6_CIS: Attagene CIS-FACTORIAL HepG2 Assay for human Hepatocyte Nuclear Factor 6 (HNF6) (AID 2282952); conditions: HepG2 Attagene cis-factorial HNF6 reporter transcription; actives raise or lower the signal
In short: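 HepG2 cells transiently transfected with cis-element-driven multiple reporter transcription units, dosed 24 h; reporter mRNA quantified by RT-PCR, FAM primer extension, HpaI digestion and capillary electrophoresis; bidirectional fit versus DMSO baseline.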

[9] = ATG_MRE_CIS: Attagene CIS-FACTORIAL HepG2 Assay for human Metal Responsive Element (MRE) (AID 2282954); conditions: HepG2 MRE cis-reporter transcription, Attagene multiplex; actives raise or lower the signal
In short: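 HepG2 cells transiently transfected with multiple cis-element reporter units measure endogenous MTF1-driven transcription. After 24 h compound exposure, reporter mRNA is quantified by RT-PCR with 6-FAM labelling, HpaI digestion and capillary electrophoresis; bidirectional fits versus DMSO.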

[10] = ATG_PBREM_CIS: Attagene CIS-FACTORIAL HepG2 Assay for human Phenobarbital-responsive Enhancer Module (PBREM) (AID 2282955); conditions: HepG2 PBREM cis-reporter, Attagene multiplexed transcription; actives raise or lower the signal
In short: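 Endogenous transcription factor activity was read from reporter transcripts in transiently transfected human HepG2 liver cells after 24 h dosing. RT-PCR products were fluorescently labelled, HpaI-cut and sized by capillary electrophoresis; activity fitted bidirectionally against DMSO baseline.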

[11] = biological target: Paired box protein Pax-6 (Homo sapiens) (UniProt P26367); test: ATG_Pax6_CIS: Attagene CIS-FACTORIAL HepG2 Assay for human Paired Box 6 (PAX6) (AID 2282956); conditions: HepG2 CIS-FACTORIAL PAX6 reporter transcription, RNA readout; actives raise or lower the signal
In short: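 HepG2 cells transiently transfected with multiplexed cis-promoter reporter units (endogenous TF activity) were dosed for 24 h. Reporter mRNA was quantified by RT-PCR, 6-FAM labeling, HpaI digestion and capillary electrophoresis; bidirectional fitting versus DMSO baseline.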

[12] = ATG_PXRE_CIS: Attagene CIS-FACTORIAL HepG2 Assay for human Pregnane X Receptor Element (PXRE) (AID 2282957); conditions: HepG2 Attagene CIS-FACTORIAL PXRE reporter, mRNA; actives raise or lower the signal
In short: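 HepG2 cells transiently transfected with cis-regulated multiple reporter transcription units; endogenous factor activity measured as reporter mRNA 24 h after dosing. RT-PCR, fluorescent primer extension, HpaI digestion, capillary electrophoresis; bidirectional fit versus DMSO baseline.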

[13] = ATG_PPRE_CIS: Attagene CIS-FACTORIAL HepG2 Assay for human Peroxisome Proliferator-activated Response Element (PPRE) (AID 2282958); conditions: HepG2 PPRE cis-element reporter, Attagene transcription factor profiling; actives raise or lower the signal
In short: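 Endogenous PPRE-driven transcription is measured in HepG2 cells carrying transfected multi-reporter constructs. Reporter transcripts are quantified by RT-PCR, HpaI digestion and capillary electrophoresis 24 h after dosing. DMSO baseline, bidirectional fit.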

[14] = ATG_RORE_CIS: Attagene CIS-FACTORIAL HepG2 Assay for human RAR-related Orphan Receptor Element (RORE) (AID 2282959); conditions: HepG2 Attagene cis-factorial RORE reporter, mRNA; actives raise or lower the signal
In short: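 RORE reporter transcripts reflecting endogenous factor activity were read after 24 h compound exposure of transfected HepG2 cells, using reverse transcription, PCR, fluorescent labelling and capillary electrophoresis sizing. Gain or loss fitted against DMSO.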

[15] = ATG_Sox_CIS: Attagene CIS-FACTORIAL HepG2 Assay for human SRY-box transcription factor (SOX) (AID 2282960); conditions: HepG2 Attagene cis-factorial SOX reporter, mRNA; actives raise or lower the signal
In short: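 Reporter transcripts, measured by RT-PCR and capillary electrophoresis of labelled fragments, report endogenous SOX transcription factor activity. Transiently transfected human HepG2 cells receive chemical for 24 h; changes in either direction are fitted relative to DMSO.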

[16] = biological target: Transcription factor Sp1 (Homo sapiens) (UniProt P08047); test: ATG_Sp1_CIS: Attagene CIS-FACTORIAL HepG2 Assay for human Specificity Protein 1 (Sp1) (AID 2282961); conditions: HepG2 Sp1 cis-reporter transcription, actives raise or lower the signal
In short: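 Read-out is reporter transcript level, measured by RT-PCR and fluorescent capillary electrophoresis after 24 h chemical treatment. System: transiently transfected HepG2 cells reporting endogenous transcription factor activity; gain or loss fitted against DMSO baseline.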

[17] = ATG_SREBP_CIS: Attagene CIS-FACTORIAL HepG2 Assay for human Sterol Regulatory Element Binding (SREBP) (AID 2282962); conditions: HepG2 Attagene cis-factorial SREBP reporter, mRNA; actives raise or lower the signal
In short: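 HepG2 cells transiently transfected with multiplexed cis-element reporter units report endogenous transcription factor activity. After 24 h of chemical exposure, reporter mRNA was quantified by RT-PCR, 6-FAM labelling, HpaI digestion and capillary electrophoresis; bidirectional fits used DMSO as baseline.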

[18] = biological target: Signal transducer and activator of transcription 3 (Homo sapiens) (UniProt P40763); test: ATG_STAT3_CIS: Attagene CIS-FACTORIAL HepG2 Assay for human Signal Transducer and Activator of Transcription 3 (STAT3) (AID 2282963); conditions: HepG2, Attagene cis-factorial STAT3 reporter transcription; actives raise or lower the signal
In short: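 HepG2 cells transiently transfected with cis-element-driven multiple reporter transcription units; after 24 h chemical exposure, reporter mRNA measured by RT-PCR, 6-FAM primer-extension labelling, HpaI digestion and capillary electrophoresis. Bidirectional fitting versus DMSO baseline.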

[19] = ATG_TA_CIS: Attagene CIS-FACTORIAL HepG2 Assay for human TA Basal Promoter (AID 2282964); conditions: HepG2 Attagene CIS-factorial TA basal promoter reporter; actives raise or lower the signal
In short: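 Transient MRTU transfection of HepG2 preceded 24 h compound exposure. Reporter mRNA levels were then read by RT-PCR with capillary electrophoresis, and this background-control endpoint was fitted bidirectionally to DMSO.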

[20] = biological target: Heat shock factor protein 1 (Homo sapiens) (UniProt Q00613); test: ATG_HSE_CIS: Attagene CIS-FACTORIAL HepG2 Assay for human Heat Shock Transcription Factor 1 (HSE) (AID 2282953); conditions: HepG2 HSE cis-reporter, Attagene RNA transcription; actives raise or lower the signal
In short: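 Using HepG2 with transfected cis-driven reporter constructs, compound effects on endogenous factor activity are scored as reporter mRNA change at 24 h. Detection: RT-PCR, HpaI digestion, capillary electrophoresis; bidirectional fitting to DMSO.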

Measured: AC50

Sequence of Hepatocyte nuclear factor 6 (Homo sapiens) (Q9UBC0 whole entry, looked up): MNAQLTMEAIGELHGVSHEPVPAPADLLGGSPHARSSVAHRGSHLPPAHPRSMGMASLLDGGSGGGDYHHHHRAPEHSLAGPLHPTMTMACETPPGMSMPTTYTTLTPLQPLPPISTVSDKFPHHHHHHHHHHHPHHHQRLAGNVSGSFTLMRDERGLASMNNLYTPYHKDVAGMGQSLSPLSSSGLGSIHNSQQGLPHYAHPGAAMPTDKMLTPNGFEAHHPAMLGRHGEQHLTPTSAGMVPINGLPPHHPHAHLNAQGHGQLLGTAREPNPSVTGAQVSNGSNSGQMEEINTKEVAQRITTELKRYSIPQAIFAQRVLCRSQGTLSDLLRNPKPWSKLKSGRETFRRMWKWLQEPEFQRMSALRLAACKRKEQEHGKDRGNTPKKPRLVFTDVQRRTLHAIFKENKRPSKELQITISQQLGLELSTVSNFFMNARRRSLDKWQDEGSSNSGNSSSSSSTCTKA
Sequence of Transcription factor Sp1 (Homo sapiens) (P08047 whole entry, looked up): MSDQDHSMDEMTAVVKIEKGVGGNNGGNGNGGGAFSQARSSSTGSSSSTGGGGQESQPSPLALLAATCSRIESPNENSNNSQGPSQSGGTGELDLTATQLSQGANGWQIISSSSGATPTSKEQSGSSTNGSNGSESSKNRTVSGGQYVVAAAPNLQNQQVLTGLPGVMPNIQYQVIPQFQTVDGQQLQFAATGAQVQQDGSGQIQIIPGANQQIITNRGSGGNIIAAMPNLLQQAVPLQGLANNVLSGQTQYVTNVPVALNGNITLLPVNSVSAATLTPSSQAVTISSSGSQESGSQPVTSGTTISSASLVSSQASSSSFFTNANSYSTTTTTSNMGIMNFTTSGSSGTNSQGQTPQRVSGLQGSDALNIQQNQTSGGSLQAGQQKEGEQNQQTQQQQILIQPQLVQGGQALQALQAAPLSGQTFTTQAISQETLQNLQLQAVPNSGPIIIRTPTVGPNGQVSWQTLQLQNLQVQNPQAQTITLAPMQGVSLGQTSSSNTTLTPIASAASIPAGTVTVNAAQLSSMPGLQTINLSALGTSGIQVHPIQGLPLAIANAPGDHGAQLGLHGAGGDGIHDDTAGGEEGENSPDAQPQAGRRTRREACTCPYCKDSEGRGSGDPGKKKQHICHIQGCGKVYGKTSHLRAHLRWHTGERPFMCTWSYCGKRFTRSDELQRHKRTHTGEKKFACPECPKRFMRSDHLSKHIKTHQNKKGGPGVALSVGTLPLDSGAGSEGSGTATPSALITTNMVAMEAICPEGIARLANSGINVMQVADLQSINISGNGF
Sequence of Signal transducer and activator of transcription 3 (Homo sapiens) (P40763 whole entry, looked up): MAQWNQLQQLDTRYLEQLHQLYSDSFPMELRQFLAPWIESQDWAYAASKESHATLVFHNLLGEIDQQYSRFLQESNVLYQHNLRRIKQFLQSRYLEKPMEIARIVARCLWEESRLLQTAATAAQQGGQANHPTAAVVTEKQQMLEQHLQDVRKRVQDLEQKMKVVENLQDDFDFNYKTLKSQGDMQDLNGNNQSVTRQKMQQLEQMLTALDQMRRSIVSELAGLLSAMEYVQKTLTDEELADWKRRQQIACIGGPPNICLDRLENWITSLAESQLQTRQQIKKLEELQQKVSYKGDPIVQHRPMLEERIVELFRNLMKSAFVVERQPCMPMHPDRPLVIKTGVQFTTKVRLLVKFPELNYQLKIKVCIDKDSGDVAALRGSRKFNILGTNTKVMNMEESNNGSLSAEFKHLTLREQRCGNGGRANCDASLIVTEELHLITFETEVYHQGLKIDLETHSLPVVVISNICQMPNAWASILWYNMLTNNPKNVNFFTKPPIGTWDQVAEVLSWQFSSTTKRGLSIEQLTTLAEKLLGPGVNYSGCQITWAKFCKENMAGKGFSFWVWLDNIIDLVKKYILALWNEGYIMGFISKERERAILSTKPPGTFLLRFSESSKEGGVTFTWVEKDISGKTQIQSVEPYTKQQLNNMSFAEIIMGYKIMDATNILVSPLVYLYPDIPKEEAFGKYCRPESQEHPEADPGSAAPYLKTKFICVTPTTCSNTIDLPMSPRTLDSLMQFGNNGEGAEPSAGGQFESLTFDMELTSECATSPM
Sequence of Heat shock factor protein 1 (Homo sapiens) (Q00613 whole entry, looked up): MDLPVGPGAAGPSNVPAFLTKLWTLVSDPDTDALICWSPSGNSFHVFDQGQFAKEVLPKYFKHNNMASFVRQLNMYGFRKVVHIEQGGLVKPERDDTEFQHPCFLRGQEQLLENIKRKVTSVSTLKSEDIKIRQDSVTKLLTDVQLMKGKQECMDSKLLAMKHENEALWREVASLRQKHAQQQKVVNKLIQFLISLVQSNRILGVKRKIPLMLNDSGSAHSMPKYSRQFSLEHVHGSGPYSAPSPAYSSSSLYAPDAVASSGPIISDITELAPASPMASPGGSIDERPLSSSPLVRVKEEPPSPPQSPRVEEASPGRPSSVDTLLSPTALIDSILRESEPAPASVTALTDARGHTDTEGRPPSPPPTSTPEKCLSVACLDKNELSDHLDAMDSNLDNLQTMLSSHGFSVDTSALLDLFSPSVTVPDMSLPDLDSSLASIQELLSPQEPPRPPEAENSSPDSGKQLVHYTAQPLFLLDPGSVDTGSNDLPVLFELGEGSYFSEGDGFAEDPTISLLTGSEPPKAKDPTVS
Sequence of Paired box protein Pax-6 (Homo sapiens) (P26367 whole entry, looked up): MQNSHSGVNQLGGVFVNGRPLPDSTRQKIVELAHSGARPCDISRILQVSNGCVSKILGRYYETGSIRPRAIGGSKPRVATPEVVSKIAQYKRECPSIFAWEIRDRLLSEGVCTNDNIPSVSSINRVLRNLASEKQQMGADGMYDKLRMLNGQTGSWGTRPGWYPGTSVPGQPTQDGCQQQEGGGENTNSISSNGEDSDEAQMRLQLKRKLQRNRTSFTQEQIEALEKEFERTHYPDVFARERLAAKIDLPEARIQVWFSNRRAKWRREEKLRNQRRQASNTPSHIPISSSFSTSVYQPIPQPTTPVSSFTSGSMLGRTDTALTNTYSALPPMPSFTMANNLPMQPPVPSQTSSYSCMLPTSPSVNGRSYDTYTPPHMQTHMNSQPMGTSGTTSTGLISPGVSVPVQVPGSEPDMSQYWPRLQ
Sequence of Hypoxia-inducible factor 1-alpha (Homo sapiens) (Q16665 whole entry, looked up): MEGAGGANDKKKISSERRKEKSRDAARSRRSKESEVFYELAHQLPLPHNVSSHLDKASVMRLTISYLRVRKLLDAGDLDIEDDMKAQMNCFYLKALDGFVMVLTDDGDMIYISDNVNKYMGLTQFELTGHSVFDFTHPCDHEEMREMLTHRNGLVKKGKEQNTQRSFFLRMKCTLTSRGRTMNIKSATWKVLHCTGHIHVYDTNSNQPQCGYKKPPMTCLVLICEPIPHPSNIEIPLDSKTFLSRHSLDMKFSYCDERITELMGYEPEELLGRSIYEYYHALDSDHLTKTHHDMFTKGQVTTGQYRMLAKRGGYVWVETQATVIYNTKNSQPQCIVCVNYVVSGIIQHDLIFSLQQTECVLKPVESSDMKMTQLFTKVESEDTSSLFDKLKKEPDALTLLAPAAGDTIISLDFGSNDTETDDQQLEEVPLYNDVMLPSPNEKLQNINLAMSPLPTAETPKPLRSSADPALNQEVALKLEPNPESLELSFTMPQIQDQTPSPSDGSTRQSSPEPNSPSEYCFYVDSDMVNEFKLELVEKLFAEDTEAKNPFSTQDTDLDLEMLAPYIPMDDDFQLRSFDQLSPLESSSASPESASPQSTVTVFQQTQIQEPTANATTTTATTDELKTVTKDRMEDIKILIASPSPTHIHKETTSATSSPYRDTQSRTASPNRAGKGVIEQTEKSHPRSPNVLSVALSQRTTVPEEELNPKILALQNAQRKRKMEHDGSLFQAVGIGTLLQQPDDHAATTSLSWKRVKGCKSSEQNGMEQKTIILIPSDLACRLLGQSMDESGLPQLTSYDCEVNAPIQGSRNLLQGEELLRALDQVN
Sequence of Bile acid receptor (Homo sapiens) (Q96RI1 whole entry, looked up): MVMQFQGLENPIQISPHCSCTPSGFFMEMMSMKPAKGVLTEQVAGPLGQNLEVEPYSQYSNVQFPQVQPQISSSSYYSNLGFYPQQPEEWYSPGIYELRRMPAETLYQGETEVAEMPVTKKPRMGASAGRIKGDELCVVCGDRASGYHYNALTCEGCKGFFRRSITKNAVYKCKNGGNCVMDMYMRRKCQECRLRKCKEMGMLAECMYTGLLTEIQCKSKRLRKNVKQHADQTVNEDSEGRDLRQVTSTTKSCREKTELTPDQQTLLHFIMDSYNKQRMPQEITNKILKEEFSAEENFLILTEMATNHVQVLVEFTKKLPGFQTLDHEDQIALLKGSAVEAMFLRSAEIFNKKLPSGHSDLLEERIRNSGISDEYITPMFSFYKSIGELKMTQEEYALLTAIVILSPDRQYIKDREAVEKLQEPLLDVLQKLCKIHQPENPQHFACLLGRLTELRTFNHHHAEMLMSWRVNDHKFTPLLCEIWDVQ

O=S(=O)(O)C(F)(F)C(F)(F)C(F)(F)C(F)(F)C(F)(F)C(F)(F)C(F)(F)F
active: [5] 149 µM | [8] 157 µM | [12] 20.3 µM and 19.7 µM | [13] 61.2 µM | [17] 150 µM | [18] 163 µM | [19] 159 µM
inactive: [1] | [2] | [3] | [4] | [5] | [6] | [7] | [8] | [9] | [10] | [11] | [13] | [14] | [15] | [16] | [17] | [18] | [19]

CC/C=C\CCOC(=O)c1ccccc1
not listed: [14]
inactive: all other assays above

O=S(=O)(OCCOC(F)(F)F)C(F)(F)F
not listed: [9]
inactive: all other assays above

CCCCCCCCCCCCCCCC[N+](C)(C)Cc1ccccc1
active: [2] 10.2 µM | [4] 47.6 µM | [20] 24.5 µM | [16] 132 µM
not listed: [14]
inactive: all other assays above

CCc1c(Br)c(Br)c(Br)c(Br)c1Br
active: [10] 23.7 µM | [12] 8.3 µM
not listed: [14]
inactive: all other assays above

FC(F)(F)C(F)(F)C(F)(F)C(F)(F)C(F)(F)C(F)(F)C(F)(F)Br
inactive: all assays above

Cc1ccc(S(=O)(=O)OCC(F)(F)C(F)(F)C(F)(F)C(F)(F)C(F)(F)C(F)F)cc1
active: [12] 1.95 µM
inactive: all other assays above

Oc1ccc(Nc2ccccc2)cc1
active: [20] 168 µM | [9] 61.1 µM | [12] 21.9 µM | [14] 74.6 µM | [19] 58.1 µM
inactive: all other assays above

O=C(O)C(F)(OC(F)(F)C(F)(OC(F)(F)C(F)(F)C(F)(F)F)C(F)(F)F)C(F)(F)F (centres undefined)
not listed: [14]
inactive: all other assays above

O=S(=O)(OCC(F)F)C(F)(F)F
inactive: all assays above

O=C(O)C(F)(F)C(F)(F)C(F)(F)C(F)(F)C(F)(F)C(F)(F)C(F)(F)C(F)(F)C(F)(F)C(F)(F)C(F)(F)C(F)(F)C(F)(F)F
active: [12] 21.8 µM
inactive: all other assays above

FC(F)(I)C(F)(F)C(F)(F)C(F)(F)I
inactive: all assays above

CCCCCCCCC(F)(F)C(F)(F)C(F)(F)C(F)(F)C(F)(F)C(F)(F)F
not listed: [14]
inactive: all other assays above
